This note sets out measurements from PMC7862700, “An all-to-all approach to the identification of sequence-specific readers for epigenetic DNA modifications on cytosine”.

Common to all, as to assay: DAPPL (digital affinity profiling via proximity ligation, sequencing); 10 mM Tris-HCl pH 7.5, 50 mM NaCl, 1 mM DTT, 4% glycerol, room temperature, 30 min; GST-TFs on glutathione beads, 16-mer random dsDNA library, 0.1% formaldehyde crosslink after washing; high values mean tight binding
What all share (settings): protein: recombinant; tags: N-terminal GST; dsDNA, one strand shown

For assay [1], the target named is T1, ELK1 (Homo sapiens, UniProt P19419 1-428).
T1 sequence: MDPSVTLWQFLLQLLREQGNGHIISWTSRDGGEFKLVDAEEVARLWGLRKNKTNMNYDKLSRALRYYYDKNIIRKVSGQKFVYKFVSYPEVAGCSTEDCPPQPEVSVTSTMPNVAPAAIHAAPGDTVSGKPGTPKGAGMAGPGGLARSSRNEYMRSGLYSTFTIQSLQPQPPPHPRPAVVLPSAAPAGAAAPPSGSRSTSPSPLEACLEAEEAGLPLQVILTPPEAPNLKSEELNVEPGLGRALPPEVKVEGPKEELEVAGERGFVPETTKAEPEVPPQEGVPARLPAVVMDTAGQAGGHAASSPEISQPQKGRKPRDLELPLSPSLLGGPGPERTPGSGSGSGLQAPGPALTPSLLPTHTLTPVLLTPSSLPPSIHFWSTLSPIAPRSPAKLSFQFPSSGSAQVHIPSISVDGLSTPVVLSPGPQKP
The gist of the method: (§1)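 Sequencing on an Illumina NextSeq500 followed washing, crosslinking with 0.1% formaldehyde, proximity ligation (BsaI/T4 ligase, 1 h, 37 °C) and PCR amplification of pools that had been incubated for 30 min at room temperature with 200 nmole of a random double-stranded 16-mer DNA library in Tris/NaCl/DTT/glycerol buffer. Each pool held DNA-barcoded human transcription factors, expressed in yeast as GST fusions and captured on glutathione beads, plus a tag-only sample. Binding signal is a hexamer's read frequency for a factor divided by its frequency in the tag-only sample.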

The target of assay [2] is T2, ERG (Homo sapiens, UniProt P11308 1-479).
T2 sequence: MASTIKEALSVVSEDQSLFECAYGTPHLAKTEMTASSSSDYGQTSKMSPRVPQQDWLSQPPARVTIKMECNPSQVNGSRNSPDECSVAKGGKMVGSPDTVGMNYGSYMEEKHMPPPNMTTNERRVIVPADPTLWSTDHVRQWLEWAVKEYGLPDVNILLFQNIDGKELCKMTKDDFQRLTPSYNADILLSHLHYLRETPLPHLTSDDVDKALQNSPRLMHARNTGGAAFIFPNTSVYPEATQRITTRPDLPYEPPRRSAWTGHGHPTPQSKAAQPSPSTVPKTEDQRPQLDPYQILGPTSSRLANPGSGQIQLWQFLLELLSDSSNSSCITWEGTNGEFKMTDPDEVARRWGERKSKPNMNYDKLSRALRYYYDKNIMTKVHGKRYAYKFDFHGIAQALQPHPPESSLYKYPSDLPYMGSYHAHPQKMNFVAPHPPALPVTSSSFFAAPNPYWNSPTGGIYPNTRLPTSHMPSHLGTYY
In outline:
as §1

For assay [3], the target named is T3, EHF (Homo sapiens, UniProt Q9NZC4 1-300).
T3 sequence: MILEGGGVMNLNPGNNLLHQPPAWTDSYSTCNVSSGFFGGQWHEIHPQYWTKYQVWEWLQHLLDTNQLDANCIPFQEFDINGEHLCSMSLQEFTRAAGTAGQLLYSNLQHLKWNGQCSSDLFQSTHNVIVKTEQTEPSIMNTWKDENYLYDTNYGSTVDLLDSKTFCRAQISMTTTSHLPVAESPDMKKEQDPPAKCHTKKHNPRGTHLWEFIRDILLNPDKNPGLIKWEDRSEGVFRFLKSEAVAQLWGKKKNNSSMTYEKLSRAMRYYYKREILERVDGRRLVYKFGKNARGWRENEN
In outline:
as §1

In assay [4] the target is SPIB (Homo sapiens, UniProt Q01892 1-262). In outline:
as §1

For assay [5], the target named is T4, ELK3 (Homo sapiens, UniProt P41970 1-407).
T4 sequence: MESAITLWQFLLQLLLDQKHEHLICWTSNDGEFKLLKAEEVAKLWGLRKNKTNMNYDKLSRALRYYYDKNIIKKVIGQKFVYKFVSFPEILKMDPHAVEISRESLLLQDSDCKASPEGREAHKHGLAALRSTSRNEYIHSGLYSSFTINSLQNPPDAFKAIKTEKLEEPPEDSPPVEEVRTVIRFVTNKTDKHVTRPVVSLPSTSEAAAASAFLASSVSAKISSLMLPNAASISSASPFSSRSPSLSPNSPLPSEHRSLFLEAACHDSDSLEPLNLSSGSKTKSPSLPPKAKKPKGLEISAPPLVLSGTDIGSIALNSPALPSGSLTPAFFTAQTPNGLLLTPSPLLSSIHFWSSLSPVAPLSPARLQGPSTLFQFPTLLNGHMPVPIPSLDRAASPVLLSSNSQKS
The gist of the method:
as §1

The target in assay [6] is ETV5 (Homo sapiens, UniProt P41161 1-510). The gist of the method: as §1
ETV5, sequence (P41161 whole entry): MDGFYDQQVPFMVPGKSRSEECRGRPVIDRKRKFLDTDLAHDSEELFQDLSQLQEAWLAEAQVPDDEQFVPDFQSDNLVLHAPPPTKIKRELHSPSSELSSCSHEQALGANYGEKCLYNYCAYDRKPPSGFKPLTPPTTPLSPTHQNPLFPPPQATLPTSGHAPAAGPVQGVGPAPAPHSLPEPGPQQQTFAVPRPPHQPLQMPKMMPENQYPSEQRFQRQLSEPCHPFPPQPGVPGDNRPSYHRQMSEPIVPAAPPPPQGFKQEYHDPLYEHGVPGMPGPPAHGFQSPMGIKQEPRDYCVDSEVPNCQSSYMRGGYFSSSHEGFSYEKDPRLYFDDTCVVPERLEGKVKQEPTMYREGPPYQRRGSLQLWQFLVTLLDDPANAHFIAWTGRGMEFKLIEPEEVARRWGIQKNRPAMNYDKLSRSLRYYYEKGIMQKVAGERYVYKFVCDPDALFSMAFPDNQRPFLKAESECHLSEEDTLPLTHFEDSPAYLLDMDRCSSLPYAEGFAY
For assay [7], the target named is T5, SPIC (Homo sapiens, UniProt Q8N5J4 1-248).
T5 sequence: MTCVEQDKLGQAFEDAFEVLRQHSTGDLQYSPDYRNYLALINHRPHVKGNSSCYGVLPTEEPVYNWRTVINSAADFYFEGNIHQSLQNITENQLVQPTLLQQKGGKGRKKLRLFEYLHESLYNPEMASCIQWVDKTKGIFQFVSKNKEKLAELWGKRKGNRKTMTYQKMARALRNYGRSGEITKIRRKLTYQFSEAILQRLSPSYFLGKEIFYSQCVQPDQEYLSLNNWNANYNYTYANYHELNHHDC
The gist of the method:
as §1

Assay [8] addresses ELF4 (Homo sapiens, UniProt Q99607 1-663). In outline: as §1
In assay [9] the target is T6, ELK4 (Homo sapiens, UniProt P28324-2 1-405).
T6 sequence: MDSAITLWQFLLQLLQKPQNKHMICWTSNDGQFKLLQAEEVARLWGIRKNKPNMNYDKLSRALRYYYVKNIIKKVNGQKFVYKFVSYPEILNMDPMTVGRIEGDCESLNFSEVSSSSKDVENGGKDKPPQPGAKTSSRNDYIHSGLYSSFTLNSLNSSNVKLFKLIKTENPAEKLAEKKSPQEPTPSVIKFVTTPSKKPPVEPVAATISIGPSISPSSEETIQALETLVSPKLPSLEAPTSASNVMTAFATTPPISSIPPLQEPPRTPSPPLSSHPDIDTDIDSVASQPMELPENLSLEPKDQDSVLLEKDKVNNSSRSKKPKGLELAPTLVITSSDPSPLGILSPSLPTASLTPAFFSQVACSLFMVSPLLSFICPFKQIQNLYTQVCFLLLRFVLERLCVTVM
The gist of the method:
as §1

In assay [10] the target is ETV1 (Homo sapiens, UniProt P50549 1-477). The gist of the method: as §1
ETV1, sequence (P50549 whole entry): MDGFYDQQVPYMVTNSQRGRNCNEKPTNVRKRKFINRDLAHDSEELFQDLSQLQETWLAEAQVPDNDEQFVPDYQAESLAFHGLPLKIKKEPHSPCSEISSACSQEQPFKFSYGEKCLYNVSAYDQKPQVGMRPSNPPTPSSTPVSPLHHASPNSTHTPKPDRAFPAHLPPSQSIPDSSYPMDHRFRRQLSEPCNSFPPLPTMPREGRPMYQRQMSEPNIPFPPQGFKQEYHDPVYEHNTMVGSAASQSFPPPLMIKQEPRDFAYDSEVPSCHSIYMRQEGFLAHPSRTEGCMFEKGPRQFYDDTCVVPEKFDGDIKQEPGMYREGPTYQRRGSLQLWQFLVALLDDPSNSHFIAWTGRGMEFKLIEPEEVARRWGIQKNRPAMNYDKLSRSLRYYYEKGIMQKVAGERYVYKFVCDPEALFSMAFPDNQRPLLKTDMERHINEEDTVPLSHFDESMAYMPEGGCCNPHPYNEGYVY
Assay [11] has as its target T7, ERF (Homo sapiens, UniProt P50548 1-548).
T7 sequence: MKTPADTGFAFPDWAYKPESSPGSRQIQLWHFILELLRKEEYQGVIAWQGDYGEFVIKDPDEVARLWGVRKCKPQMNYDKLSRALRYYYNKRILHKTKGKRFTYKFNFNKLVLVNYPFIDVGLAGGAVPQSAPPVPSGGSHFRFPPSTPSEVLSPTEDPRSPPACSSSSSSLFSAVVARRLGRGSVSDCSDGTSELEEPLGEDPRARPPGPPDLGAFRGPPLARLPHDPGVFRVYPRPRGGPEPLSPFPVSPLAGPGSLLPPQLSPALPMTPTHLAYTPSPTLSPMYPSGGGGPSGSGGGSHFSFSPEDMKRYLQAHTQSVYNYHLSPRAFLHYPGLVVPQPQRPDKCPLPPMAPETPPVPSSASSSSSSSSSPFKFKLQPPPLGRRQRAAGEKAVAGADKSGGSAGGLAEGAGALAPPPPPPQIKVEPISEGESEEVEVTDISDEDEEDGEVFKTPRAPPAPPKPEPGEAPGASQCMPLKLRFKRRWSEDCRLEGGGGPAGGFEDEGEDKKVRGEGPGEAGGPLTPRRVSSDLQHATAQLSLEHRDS
The gist of the method:
as §1

The target in assay [12] is T8, ETV3L (Homo sapiens, UniProt Q6ZN32 1-361).
T8 sequence: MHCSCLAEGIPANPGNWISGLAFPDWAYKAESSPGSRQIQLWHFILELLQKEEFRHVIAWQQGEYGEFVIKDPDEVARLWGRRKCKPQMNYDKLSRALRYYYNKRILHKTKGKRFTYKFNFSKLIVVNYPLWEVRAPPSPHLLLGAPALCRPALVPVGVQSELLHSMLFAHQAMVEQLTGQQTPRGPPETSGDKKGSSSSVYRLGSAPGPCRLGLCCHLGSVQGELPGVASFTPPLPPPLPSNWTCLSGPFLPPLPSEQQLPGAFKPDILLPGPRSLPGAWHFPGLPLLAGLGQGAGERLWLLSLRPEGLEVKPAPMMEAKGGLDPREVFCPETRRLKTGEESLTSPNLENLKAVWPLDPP
The gist of the method: as §1

Assay [13] deals with T9, SPDEF (Homo sapiens, UniProt O95238 1-335).
T9 sequence: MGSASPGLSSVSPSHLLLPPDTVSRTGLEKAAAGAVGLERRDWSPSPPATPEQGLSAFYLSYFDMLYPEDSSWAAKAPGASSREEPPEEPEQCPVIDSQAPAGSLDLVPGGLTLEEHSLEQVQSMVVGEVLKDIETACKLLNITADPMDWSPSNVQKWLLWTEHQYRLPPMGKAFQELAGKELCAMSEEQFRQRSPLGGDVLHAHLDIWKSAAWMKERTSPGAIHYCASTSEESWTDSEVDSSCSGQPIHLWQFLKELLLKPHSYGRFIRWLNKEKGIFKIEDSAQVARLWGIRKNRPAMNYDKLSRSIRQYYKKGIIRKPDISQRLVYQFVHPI
The gist of the method:
as §1

The target in assay [14] is T10, ETV7 (Homo sapiens, UniProt Q9Y603 1-341).
T10 sequence: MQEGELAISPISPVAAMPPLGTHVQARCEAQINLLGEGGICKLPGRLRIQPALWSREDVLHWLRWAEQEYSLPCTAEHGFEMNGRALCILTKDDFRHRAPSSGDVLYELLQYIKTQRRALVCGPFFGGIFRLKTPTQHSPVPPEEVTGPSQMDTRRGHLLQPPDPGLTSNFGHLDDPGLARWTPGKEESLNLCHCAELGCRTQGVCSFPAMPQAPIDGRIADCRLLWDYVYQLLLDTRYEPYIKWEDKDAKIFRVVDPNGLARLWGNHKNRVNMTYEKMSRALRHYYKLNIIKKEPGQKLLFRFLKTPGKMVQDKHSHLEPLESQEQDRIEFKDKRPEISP
In outline:
as §1

Assay [15] concerns the target T11, ETV3 (Homo sapiens, UniProt P41162-2 1-143).
T11 sequence: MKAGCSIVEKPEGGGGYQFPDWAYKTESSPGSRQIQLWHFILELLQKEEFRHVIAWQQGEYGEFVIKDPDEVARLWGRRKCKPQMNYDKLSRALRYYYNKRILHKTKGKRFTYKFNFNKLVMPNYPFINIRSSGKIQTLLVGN
In outline:
as §1

The target in assay [16] is ETV6 (Homo sapiens, UniProt P41212 1-452). In outline: as §1
ETV6, sequence (P41212 whole entry): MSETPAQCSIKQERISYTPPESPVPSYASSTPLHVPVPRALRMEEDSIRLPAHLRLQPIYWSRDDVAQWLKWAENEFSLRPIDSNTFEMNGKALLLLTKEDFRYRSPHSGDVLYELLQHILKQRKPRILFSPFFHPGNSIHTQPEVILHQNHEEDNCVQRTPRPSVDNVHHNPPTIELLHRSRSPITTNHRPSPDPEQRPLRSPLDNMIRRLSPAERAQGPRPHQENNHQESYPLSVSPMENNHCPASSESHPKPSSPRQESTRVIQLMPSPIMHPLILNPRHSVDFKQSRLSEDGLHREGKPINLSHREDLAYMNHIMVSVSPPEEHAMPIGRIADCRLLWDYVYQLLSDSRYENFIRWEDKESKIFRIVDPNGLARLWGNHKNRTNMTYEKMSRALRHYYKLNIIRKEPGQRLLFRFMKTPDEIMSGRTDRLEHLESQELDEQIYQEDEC

ELF4, sequence (Q99607 whole entry): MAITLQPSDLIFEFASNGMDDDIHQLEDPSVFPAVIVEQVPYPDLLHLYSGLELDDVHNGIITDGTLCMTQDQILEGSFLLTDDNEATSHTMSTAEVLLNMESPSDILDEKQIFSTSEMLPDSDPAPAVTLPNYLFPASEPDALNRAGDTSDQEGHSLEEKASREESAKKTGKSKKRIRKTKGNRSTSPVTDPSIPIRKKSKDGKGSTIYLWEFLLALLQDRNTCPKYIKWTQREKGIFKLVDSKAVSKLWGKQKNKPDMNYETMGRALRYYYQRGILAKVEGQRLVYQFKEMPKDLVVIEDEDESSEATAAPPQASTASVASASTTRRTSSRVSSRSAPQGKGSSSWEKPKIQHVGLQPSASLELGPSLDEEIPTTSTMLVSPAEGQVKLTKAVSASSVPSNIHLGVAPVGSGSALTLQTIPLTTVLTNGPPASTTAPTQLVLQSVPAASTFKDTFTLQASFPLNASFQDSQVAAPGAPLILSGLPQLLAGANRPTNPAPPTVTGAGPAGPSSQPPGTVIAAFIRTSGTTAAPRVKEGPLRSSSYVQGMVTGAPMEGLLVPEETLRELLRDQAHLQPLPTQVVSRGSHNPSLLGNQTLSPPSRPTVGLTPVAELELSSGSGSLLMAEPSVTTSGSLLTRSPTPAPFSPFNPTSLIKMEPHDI
SPIB, sequence (Q01892 whole entry): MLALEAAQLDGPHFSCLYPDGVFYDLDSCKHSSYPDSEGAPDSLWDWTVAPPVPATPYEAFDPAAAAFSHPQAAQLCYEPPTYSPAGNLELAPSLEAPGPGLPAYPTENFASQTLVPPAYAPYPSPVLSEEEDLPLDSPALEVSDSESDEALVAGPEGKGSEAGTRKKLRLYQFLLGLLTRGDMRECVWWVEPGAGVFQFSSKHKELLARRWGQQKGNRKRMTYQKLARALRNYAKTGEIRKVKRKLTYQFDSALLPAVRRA

CAATGT: the binding signal is 1.06 fold enrichment (6-mer frequency, TF over GST control) in [1]; 1.02 fold enrichment (6-mer frequency, TF over GST control) in [2]; 1.05 fold enrichment (6-mer frequency, TF over GST control) in assay [3]; 1.04 fold enrichment (6-mer frequency, TF over GST control) in assay [4]; 1.01 fold enrichment (6-mer frequency, TF over GST control) in assay [5]; 1.02 fold enrichment (6-mer frequency, TF over GST control) in [6]. For the same sequence, the binding signal is 1.13 fold enrichment (6-mer frequency, TF over GST control) in [7]; 1.06 fold enrichment (6-mer frequency, TF over GST control) in assay [8]; 1.1 fold enrichment (6-mer frequency, TF over GST control) in [9]; 1.07 fold enrichment (6-mer frequency, TF over GST control) in [10]; 1.05 fold enrichment (6-mer frequency, TF over GST control) in assay [11]; 1.03 fold enrichment (6-mer frequency, TF over GST control) in assay [12]. In addition, the binding signal in [13] is 1.07 fold enrichment (6-mer frequency, TF over GST control); in assay [14], 1.09 fold enrichment (6-mer frequency, TF over GST control); in [15] it was 1.03 fold enrichment (6-mer frequency, TF over GST control); in [16] it was 1.05 fold enrichment (6-mer frequency, TF over GST control).
